Results on 8 molecules are retold here after PubChem BioAssay (Tox21).

A short description of assay [1]: A CellTox Green Cytotoxicity Assay to monitor cytotoxicity in HepG2 cells - 8 hour (AID 1224890). Note: nearly all actives have a fitted effect of over 45% in size. Note: potency is the fitted concentration of half-maximal effect. In a few lines:
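Real-time, homogeneous cytotoxicity readout: dead-cell DNA staining by CellTox Green in HepG2 monolayers, fluorescence measured at timed intervals up to 40 h of continuous compound exposure.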

A short description of assay [2]: qHTS assay to identify small molecule antagonists of the estrogen receptor alpha (ER-alpha) signaling pathway using the BG1 cell line in the presence of 0.1 nM 17-beta-estradiol - cell viability counter screen (AID 1259241). Note: nearly all actives have a fitted effect of over 40% in size. In a few lines:
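Live-cell protease activity (CellTiter-Fluor fluorescence, 30 min) was read in the same wells after VM7Luc4E2 cells had been exposed to compounds with 0.1 nM 17beta-estradiol for 22 hr at 37C.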
On the technique in general: In qHTS, concentration-response curves come from the screen itself.

A short description of assay [3]: qHTS assay to identify small molecule antagonists of the androgen receptor (AR) signaling pathway using the MDA cell line in the presence of 0.5 nM R1881 - cell viability counter screen (AID 1259242). Note: nearly all actives have a fitted effect of over 45% in size. An outline of the steps:
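Cytotoxicity toward MDA-kb2 cells is measured by CellTiter-Fluor live-cell protease fluorescence after 16 hr compound exposure at 37C in the presence of 0.5 nM R1881 stimulator.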

The target in assay [4] is Androgen receptor (Homo sapiens) (UniProt P10275). Description: qHTS assay to identify small molecule antagonists of the androgen receptor (AR) signaling pathway using the MDA cell line in the presence of 0.5 nM R1881 (AID 1259243). Note: nearly all actives have a fitted effect of over 50% in size. Note: potency is the fitted concentration of half-maximal effect. In a few lines:
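Steps: seed MDA-kb2 cells, incubate 5 hr at 37C; pin-transfer compounds in DMSO; add R1881 to 0.5 nM final; incubate 16 hr; add ONE-Glo, wait 30 min at room temperature; read luminescence.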

The target of assay [5] is Estrogen receptor (Homo sapiens) (UniProt P03372). Kind of assay: qHTS assay to identify small molecule antagonists of the estrogen receptor alpha (ER-alpha) signaling pathway using the BG1 cell line in the presence of 0.1 nM 17-beta-estradiol (AID 1259244). Note: nearly all actives have a fitted effect of over 50% in size. In a few lines:
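After 5 days in hormone-depleted medium (charcoal-stripped serum, no phenol red), VM7Luc4E2 cells were seeded, incubated 24 h, then co-treated with compound and 0.1 nM (final) estradiol for 22 h before luminescence detection.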

Assay [6] in a line: qHTS assay to identify small molecule HDAC inhibitors (AID 1259364). Note: nearly all actives have a fitted effect of over 45% in size. Note: potency is the fitted concentration of half-maximal effect. An outline of the steps:
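Homogeneous cell-based luminescent assay of endogenous class I/II HDAC activity; HCT-116 cells, 2 h compound exposure, 30 min HDAC-Glo development at RT.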

Assay [7] in a line: qHTS assay to identify small molecule HDAC inhibitors - cell viability counter screen (AID 1259365). Note: series mostly up to about 92 µM; nearly all actives have a fitted effect of over 50% in size. An outline of the steps:
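HCT-116 (wild type), 1,500 cells/well, overnight 37C/5% CO2; compound in DMSO 2hr; CellTiter-Glo 30min RT; luminescence read.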

Assay [8] can be described thus: qHTS assay to identify small molecule antagonists of the sonic hedgehog signaling (Shh) pathway - cell viability counter screen (AID 1259367). Note: nearly all actives have a fitted effect of over 55% in size. Note: potency is the fitted concentration of half-maximal effect. An outline of the steps:
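NIH/3T3-derived Gli1-Luc reporter cells (2,000 per well) rested 4 hr at 37 C, then received DMSO compounds plus conditioned medium. After 23 hr of treatment, CellTiter-Fluor was added for 1 hr at 37C and fluorescence read.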

Assay [9] in a line: qHTS assay to identify small molecule agonists of the sonic hedgehog signaling (Shh) pathway (AID 1259368; calls by dose curve;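 note: NIH/3T3-derived 3T3Gli1-Luc cells carrying a stable Gli1-driven firefly luciferase reporter; series mostly up to about 92 µM; nearly all actives have a fitted effect of over 15% in size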). An outline of the steps: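 Steps: seed 3T3 Gli1-Luc cells, incubate 4 hr at 37 C, pin-transfer compounds in DMSO alongside a positive control, incubate 24 hr, add luciferase detection reagent, wait 30 min at room temperature, read luminescence.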
Assay [10] is described as follows: qHTS assay to identify small molecule antagonists of the sonic hedgehog signaling (Shh) pathway (AID 1259369; calls by dose curve; note: nearly all actives have a fitted effect of over 45% in size; note: potency is the fitted concentration of half-maximal effect). An outline of the steps:
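Inhibition of Shh signalling is measured as reduced Gli1-response-element firefly luciferase output in an NIH/3T3-derived stable reporter clone stimulated with conditioned medium for 24hr.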

Assay [11] addresses Estrogen receptor beta (Homo sapiens) (UniProt Q92731). Description: qHTS assay to identify small molecule agonists of the estrogen receptor beta (ER-beta) signaling pathway (AID 1259377; active = well fitted activation curve with a large enough effect in the signal ratio in the repeat runs, not every such curve was filed as active; the % refers to the signal ratio; note: potency is the fitted concentration of half-maximal effect). An outline of the steps: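 Beta-lactamase reporter readout: fluorescence of LiveBLAzer B/G FRET substrate after 2 h at room temperature, following 16 h compound treatment of ER-beta-UAS-bla HEK293T cells at 37C in 2% charcoal-stripped FBS medium.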

Assay [12] has the same target. Description: qHTS assay to identify small molecule antagonists of the estrogen receptor beta (ER-beta) signaling pathway (AID 1259378; active = well fitted inhibition curve with a large enough effect in the signal ratio in the repeat runs, not every such curve was filed as active; the % refers to the signal ratio). An outline of the steps: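 ER-beta-UAS-bla HEK293T (GripTite) cells in 2% charcoal-stripped FBS medium were preincubated 6 hr at 37C, dosed with compound, then stimulated with 1 nM E2 (final) for 16 hr; beta-lactamase reporter read by B/G FRET fluorescence after 2 hr substrate loading.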

Assay [13] can be described thus: qHTS assay to identify small molecule agonists of the androgen receptor (AR) signaling pathway in the presence of an antagonist - cell viability counter screen (AID 1259379).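 Note: MDA-kb2 human breast cancer cells carrying an MMTV luciferase reporter; series mostly up to about 92 µM; nearly all actives have a fitted effect of over 25% in size.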 In a few lines: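 Fluorescence from CellTiter-Fluor, added after 15 hr and read 1 hr later, gave cell viability. Cells were MDA-kb2 exposed to compounds (15 concentrations) in the presence of 3.0uM nilutamide at 37C, 0% CO2.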

Assay [14] addresses Androgen receptor (Homo sapiens) (UniProt P10275). Kind of assay: qHTS assay to identify small molecule agonists of the androgen receptor (AR) signaling pathway in the presence of an antagonist (AID 1259381; calls by dose curve; note: nearly all actives have a fitted effect of over 15% in size). An outline of the steps:
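Cells are MDA-kb2 (human breast carcinoma, MMTV-luc, AR/GR responsive). Nilutamide is present at 3.0uM final throughout; compounds are added at 15 concentrations and incubated 16hr at 37C before ONE-Glo luminescence detection.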

Assay [15] can be described thus: qHTS assay to identify small molecule antagonists of the estrogen receptor beta (ER-beta) signaling pathway - cell viability counter screen (AID 1259382). Note: series mostly up to about 92 µM; nearly all actives have a fitted effect of over 55% in size. In a few lines: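 Following a 6 hr plating period, HEK293T cells carrying a UAS-driven beta-lactamase reporter under ER-beta control received compounds and 1nM E2 (final). After 16 hr at 37C and 2 hr substrate loading, CellTiter-Glo luminescence indicated viability.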

The target in assay [16] is Estrogen receptor (Homo sapiens) (UniProt P03372). Description: qHTS assay to identify small molecule agonists of the estrogen receptor alpha (ER-alpha) signaling pathway in the presence of an antagonist (AID 1259383; calls by dose curve; note: nearly all actives have a fitted effect of over 15% in size; note: potency is the fitted concentration of half-maximal effect; for activation: top concentration of the series differs between compounds). An outline of the steps: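 Cells are hormone-deprived for 5 days (charcoal-stripped FBS, no phenol red), plated for 24hr, spiked with 10.0nM ICI-182,780, then dosed at 15 concentrations. After 22hr at 37C, ONE-Glo luminescence reports ERE-luciferase activity.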

A short description of assay [17]: qHTS assay to identify small molecule phospholipidosis (PLD) inducers (AID 1259344; active = well fitted curve in the direction sought with a large enough effect; an effect the other way counts as inactive or inconclusive). An outline of the steps:
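HepG2 cells on collagen I, attached 4 h at 37 C, were co-treated with compound and LipidTOX Red dye for 24 h at 37 C, then fixed with paraformaldehyde plus Hoechst 33342 and imaged by high-content microscopy for phospholipid accumulation.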

Assay [18] in a line: qHTS assay to identify small molecule agonists of the sonic hedgehog signaling (Shh) pathway - cell viability counter screen (AID 1259366). Note: nearly all actives have a fitted effect of over 50% in size. In a few lines: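 CellTiter-Fluor fluorescence read-out, 1 hr at 37C, added after 23hr compound exposure. Cells: 3T3 Gli1-Luc, an NIH/3T3 clone with stably integrated Gli1-Luc reporter, plated 4hr before compound.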
Assay [19] can be described thus: qHTS assay to identify small molecule agonists of the estrogen receptor beta (ER-beta) signaling pathway - cell viability counter screen (AID 1259380). Note: nearly all actives have a fitted effect of over 30% in size. In a few lines:
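Same-well viability counter screen. Cells: ER-beta-UAS-bla HEK293T, plated 6 hr before compound, in 2% charcoal-stripped FBS. Compound exposure 16 hr, 37C; viability by CellTiter-Glo luminescence after 30 min at room temperature.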

Assay [20] can be described thus: qHTS assay to identify small molecule agonists or antagonists of the thyroid stimulating hormone receptor (TSHR) signaling pathway - wild type cell line counter screen (AID 1259384; calls by dose curve). In a few lines:
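Wild-type HEK293 cells were plated 18 h at 37 C/5% CO2, pin-dosed with compound plus Ro20-1724 medium, held 30 min at room temperature, then given cAMP-d2 and anti-cAMP-cryptate; fluorescence was read after 1 h. Fifteen concentrations, triplicate.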

Unmarked numbers belong to inactive results. Inconclusive results are not listed. The source made the active and inactive calls. Unless noted, calls come from the whole dose curve; as a rule, active = well fitted curve in the direction sought with a large enough effect in the repeat runs; inconclusive = weak or mixed curves; inactive = no such curve, though single readings can be large; an effect the other way counts as inactive or inconclusive.

Sequence of Estrogen receptor beta (Homo sapiens) (Q92731 whole entry, looked up): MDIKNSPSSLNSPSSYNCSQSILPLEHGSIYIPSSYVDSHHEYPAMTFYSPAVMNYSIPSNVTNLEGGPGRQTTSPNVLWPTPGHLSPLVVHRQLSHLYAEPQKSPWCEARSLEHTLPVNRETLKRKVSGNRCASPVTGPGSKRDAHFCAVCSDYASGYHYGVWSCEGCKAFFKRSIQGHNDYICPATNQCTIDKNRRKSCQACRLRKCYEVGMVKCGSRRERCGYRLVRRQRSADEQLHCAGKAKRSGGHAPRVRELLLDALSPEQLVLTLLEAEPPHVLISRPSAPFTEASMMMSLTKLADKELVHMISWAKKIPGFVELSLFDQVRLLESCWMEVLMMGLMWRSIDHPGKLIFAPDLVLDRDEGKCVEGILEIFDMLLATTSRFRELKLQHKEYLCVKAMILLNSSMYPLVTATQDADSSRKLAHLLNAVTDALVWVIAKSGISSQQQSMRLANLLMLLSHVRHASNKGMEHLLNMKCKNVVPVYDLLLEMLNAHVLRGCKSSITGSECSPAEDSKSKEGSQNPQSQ
Sequence of Estrogen receptor (Homo sapiens) (P03372 whole entry, looked up): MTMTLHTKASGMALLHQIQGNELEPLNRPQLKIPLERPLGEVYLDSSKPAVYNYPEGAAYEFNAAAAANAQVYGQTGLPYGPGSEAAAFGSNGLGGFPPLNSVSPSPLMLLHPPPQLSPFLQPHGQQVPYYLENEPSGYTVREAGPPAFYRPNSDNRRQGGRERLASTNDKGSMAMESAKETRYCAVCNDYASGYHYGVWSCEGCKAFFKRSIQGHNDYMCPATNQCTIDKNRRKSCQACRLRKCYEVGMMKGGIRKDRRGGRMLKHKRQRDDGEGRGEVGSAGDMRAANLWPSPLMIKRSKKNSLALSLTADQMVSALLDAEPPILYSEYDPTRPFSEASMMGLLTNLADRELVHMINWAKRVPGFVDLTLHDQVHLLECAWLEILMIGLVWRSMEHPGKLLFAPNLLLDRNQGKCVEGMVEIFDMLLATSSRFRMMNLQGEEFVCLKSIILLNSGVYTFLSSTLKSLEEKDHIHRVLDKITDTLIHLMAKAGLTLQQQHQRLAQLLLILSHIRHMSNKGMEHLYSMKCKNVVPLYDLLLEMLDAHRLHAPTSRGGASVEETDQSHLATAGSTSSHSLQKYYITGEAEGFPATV
Sequence of Androgen receptor (Homo sapiens) (P10275 whole entry, looked up): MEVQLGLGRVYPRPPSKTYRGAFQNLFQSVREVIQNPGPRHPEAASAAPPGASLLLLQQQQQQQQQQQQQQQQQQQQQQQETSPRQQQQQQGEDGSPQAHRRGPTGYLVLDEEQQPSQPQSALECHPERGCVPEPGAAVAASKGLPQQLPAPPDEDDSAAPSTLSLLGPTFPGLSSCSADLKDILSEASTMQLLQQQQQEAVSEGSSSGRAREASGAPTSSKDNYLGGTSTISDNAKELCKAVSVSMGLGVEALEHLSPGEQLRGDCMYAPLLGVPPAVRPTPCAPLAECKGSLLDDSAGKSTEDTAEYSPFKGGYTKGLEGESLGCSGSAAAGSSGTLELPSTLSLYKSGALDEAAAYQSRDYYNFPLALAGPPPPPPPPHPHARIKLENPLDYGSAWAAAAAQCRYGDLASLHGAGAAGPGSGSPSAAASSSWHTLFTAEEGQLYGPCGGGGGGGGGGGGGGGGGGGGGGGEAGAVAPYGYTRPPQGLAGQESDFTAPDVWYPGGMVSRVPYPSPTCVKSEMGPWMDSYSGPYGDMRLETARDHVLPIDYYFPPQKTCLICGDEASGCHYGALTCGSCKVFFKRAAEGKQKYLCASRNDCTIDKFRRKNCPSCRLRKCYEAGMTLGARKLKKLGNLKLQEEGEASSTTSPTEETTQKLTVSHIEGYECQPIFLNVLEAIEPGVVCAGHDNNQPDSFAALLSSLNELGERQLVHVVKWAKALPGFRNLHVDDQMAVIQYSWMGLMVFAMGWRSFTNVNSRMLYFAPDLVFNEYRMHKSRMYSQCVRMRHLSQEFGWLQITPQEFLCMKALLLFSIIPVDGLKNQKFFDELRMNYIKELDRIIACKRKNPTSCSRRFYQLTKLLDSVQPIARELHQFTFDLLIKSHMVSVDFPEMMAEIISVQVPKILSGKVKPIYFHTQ

For the molecule `CC(=O)OCC(C)C`, the Potency result in [1], in [2], in assay [3], in assay [4], in assay [5] and in [6] was “inactive” throughout. Further, the Potency entry in assay [7], in assay [8], in assay [9], in assay [10], in [11] and in [12] was “inactive” in each case. Moreover, the Potency result in assay [13], in assay [14], in assay [15] and in [16] was “inactive” in each case.

For `CCN(CC)CCNC(=O)c1cc(Cl)c(N)cc1OC`, the Potency entry in assay [1], in [2], in [3], in assay [5], in [17] and in [6] was “inactive” each time. Also, the Potency result in assay [7], in assay [18], in [8], in assay [9], in [10] and in assay [11] was “inactive” each time. Besides, the Potency entry in [12], in assay [13], in assay [19], in assay [15], in [16] and in [20] was “inactive” in each case.

As to `O=C(O)c1cc(Cl)cc(Cl)c1O`, the Potency result in assay [1], in [2], in assay [3], in assay [4], in assay [7] and in [18] was “inactive” each time. Also, the Potency entry in assay [8], in [9], in [13], in assay [14] and in [15] was “inactive” in each case.

Turning to `O=NN(CCCl)C(=O)NCCCl`, the Potency in assay [1] was 5.35 µM (active). Besides, the Potency result in assay [2], in assay [3], in assay [4], in assay [5], in assay [17] and in assay [6] was “inactive” throughout. Besides, the Potency entry in [7], in [8], in assay [9], in assay [11], in [12] and in assay [13] was “inactive” throughout. The Potency entry in assay [19], in assay [14], in [15], in assay [16] and in assay [20] was “inactive” in each case.

Regarding `O=C(Oc1ccccc1)c1ccc2ccccc2c1O`, the Potency result in assay [1], in [2], in assay [3], in assay [4], in [5] and in assay [7] was “inactive” throughout. Further, the Potency result in [18], in [8], in assay [9], in assay [10], in assay [13] and in [19] was “inactive” throughout. The Potency result in [14] and in assay [15] was “inactive” in each case. In assay [6], the Potency was 9.69 µM (active).

In the case of `Cc1cc(CCCOc2c(C)cc(-c3noc(C(F)(F)F)n3)cc2C)on1`, the Potency result in [1], in [2], in [3], in assay [6], in assay [7] and in [18] was “inactive” each time. Also, the Potency result in assay [8], in assay [9], in [10], in assay [12], in assay [13] and in [19] was “inactive” in each case. In addition, the Potency entry in [14], in [15] and in [20] was “inactive” throughout. Also, the Potency in assay [4] was 26.6 µM (active).

`O=C(c1ccccc1)c1ccc(O)cc1`: the Potency result in assay [1], in assay [2], in [3], in assay [6], in assay [7] and in assay [18] was “inactive” throughout. Further, the Potency result in assay [9], in [13], in assay [19], in assay [14], in [15] and in assay [20] was “inactive” each time. In addition, the Potency in assay [4] was 24.6 µM (active); in assay [8], 49.1 µM (active); in [10], 15.5 µM (active); in assay [11] it was 12.3 µM (active); in [16], 49.1 µM (active).

On to `CCOC(=O)Oc1ccc(CCNC(=O)[C@H](CCSC)NC(C)=O)cc1OC(=O)OCC`, for which the Potency entry in assay [1], in assay [2], in assay [3], in [4], in [5] and in [6] was “inactive” each time. For the same molecule, the Potency result in [7], in assay [18], in assay [8], in [9], in assay [10] and in [13] was “inactive” in each case. Moreover, the Potency result in assay [19], in assay [14], in [15], in assay [16] and in [20] was “inactive” in each case.
